These results are taken from PubChem BioAssay AID1851 (National Center for Advancing Translational Sciences (NCATS), 2009).

The campaign covered roughly 16,000 compounds. About 4,000 (25%) were called active. Not shown: some 26% with an inconclusive outcome. The list is a sample of the results. A number with no mark means an inactive call. Calls come from the whole dose curve; as a rule, active = well fitted curve in the direction sought with a large enough effect; inconclusive = small, poorly fitted or top-dose-only effect, or effect the other way; inactive = no such curve, though single readings can be large or run the other way.
% is set by controls: 0 for no effect and ±100 for the full control effect.

In this assay the target is Cytochrome P450 2C9 (Homo sapiens) (UniProt P11712). Briefly: Cytochrome panel assay with activity outcomes. Conditions: recombinant CYP, pro-luciferin dealkylation, luminescence, p450-cyp2c9; series mostly up to 57.1 µM.
Cytochrome P450 2C9 (Homo sapiens), sequence (P11712 whole entry, looked up): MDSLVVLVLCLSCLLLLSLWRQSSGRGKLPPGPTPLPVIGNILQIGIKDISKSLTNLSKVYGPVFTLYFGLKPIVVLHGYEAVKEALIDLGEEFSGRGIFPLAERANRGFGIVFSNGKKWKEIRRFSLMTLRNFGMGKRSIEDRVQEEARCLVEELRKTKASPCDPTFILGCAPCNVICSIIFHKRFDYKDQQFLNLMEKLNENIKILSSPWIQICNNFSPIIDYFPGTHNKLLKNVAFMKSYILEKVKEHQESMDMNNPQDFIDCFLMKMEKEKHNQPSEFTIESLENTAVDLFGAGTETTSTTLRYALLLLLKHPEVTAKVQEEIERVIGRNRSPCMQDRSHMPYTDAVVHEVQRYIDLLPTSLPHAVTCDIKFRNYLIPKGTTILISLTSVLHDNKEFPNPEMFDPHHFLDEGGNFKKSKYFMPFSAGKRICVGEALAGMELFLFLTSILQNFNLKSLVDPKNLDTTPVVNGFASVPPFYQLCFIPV
As for `COCCNc1nc(-c2cccc(NS(C)(=O)=O)c2)nc2ccccc12`, the activity, negative = inhibition was 2.19% [at 2.29 µM].
For orientation: AC50 means the concentration at which the activity in the assay is half-maximal. In the case of `Cc1nc2c(C#N)c(C)[nH]n2c(=O)c1Cc1ccccc1`, the AC50 is 7.08 µM (active).
The same measure, in the same setting: to `CCn1c(=O)cc(OCC(=O)Nc2cccnc2)c2ccccc21` belongs 15.8 µM (active); to `CCC(=O)NC(NCC1CCCO1)C(Cl)(Cl)Cl` (stereo not given), “inactive”.
The same measure, in the same setting: to `O=C(c1cccc(F)c1)N1CCC2(CCCN(C(c3ccccc3)c3ccccc3)C2)CC1` belongs 3.16 µM (active); to `CCCCOc1ccc(/C=C/C(=O)NCCc2nc3ccccc3[nH]2)cc1`, 6.31 µM (active).
Same read-out and setting: to `CN(C)c1ncc2nc(-c3ccccc3)c(=O)n(Cc3ccc(F)cc3)c2n1` belongs “inactive”; to `COCC(=O)N1CCN(c2ccc([N+](=O)[O-])cc2)CC1`, “inactive”.
`CN(c1ccc(C(=O)NCc2ccccn2)cc1)S(C)(=O)=O`: the AC50 entry is “inactive”.
On the same count and under the same terms, to `C[N+]1(C)CCC(OC(=O)C(c2ccccc2)c2ccccc2)CC1` belongs “inactive”.
Regarding `Cc1cccc(OCCCC(=O)Nc2ccccc2C(F)(F)F)c1`, the AC50 entry is “inactive”.
On to `COC(=O)[C@@]1(Cc2ccc(OC)cc2)[C@H]2c3cc(C(=O)N4CCCC4)n(Cc4cc(F)cc5c4OCOC5)c3C[C@H]2CN1C(=O)c1ccccc1`, for which the AC50 was 6.31 µM (active).
Same read-out and setting: to `Cc1ccc(-n2c(-c3ccc(Br)cc3)c[n+]3c2CCc2ccc4cccnc4c2-3)cc1` belongs “inactive”.
Still for that read-out and setting: to `Cc1ccc(C(=O)CNc2nc3c(c(=O)[nH]c(=O)n3C)n2Cc2ccccc2)cc1` belongs 0.891 µM (active).
Turning to `COC(=O)N1CCC[C@@]2(CCN(C(=O)Nc3ccccc3)C2)C1`, the AC50 result is “inactive”.
The same measure, in the same setting: for `CNc1cc(N2CCCCCC2)ccc1[N+](=O)[O-]` the value was 6.31 µM (active).
With `COc1ccc2c(c1)N(C[C@@H](C)CN(C)C)c1ccccc1S2`, the AC50 entry was “inactive”.
Still for that read-out and setting: for `Cc1nn(C(C)C(=O)Nc2ccc(Cl)cn2)c(C)c1[N+](=O)[O-]` (stereo not given) the value was 14.1 µM (active); for `CCN1CCc2nc(NC(=O)CC(c3ccccc3)c3ccccc3)sc2C1`, 14.1 µM (active).
Take `COc1ccc2nc3oc(C(=O)NCc4cccs4)cc3cc2c1`: the AC50 entry was “inactive”.
Regarding `COc1ccc2cc(CCC(C)=O)ccc2c1`, the AC50 result was “inactive”.
The same measure, in the same setting: to `Cc1ccc(OCCCN2C(=O)C(=O)c3cccc(C)c32)cc1` belongs 8.91 µM (active).
With `N#Cc1cccc(-c2ccc3ncnc(NC4CCNCC4)c3c2)c1`, the activity, negative = inhibition was 10.5% [at 2.29 µM].
`CN(C)Cc1ccccc1-c1nccc(NCc2cccs2)n1`: the activity, negative = inhibition is 13.4% [at 2.29 µM].
Regarding `O=C(O)/C=C\C(=O)Nc1ccc2c(c1)-c1ccccc1C2`, the activity, negative = inhibition is -10.9% [at 11.4 µM].
Consider `O=S(=O)(c1ccc(F)cc1)N1CCCC(CO)C1` (stereo not given), for which the AC50 result was “inactive”.
Regarding `COCCNc1ncnc2ccc(-c3c(C)noc3C)cc12`, the activity, negative = inhibition is 7.8% [at 2.29 µM].
Still for that read-out and setting: to `CC1(C)NC(=O)N(c2ccc([N+](=O)[O-])c(C(F)(F)F)c2)C1=O` belongs -28.7% [at 25.6 µM]; to `CC(C)[C@H](NC(=O)OC(C)(C)C)[C@@H](O)CC(=O)C(C)(C)C`, 9.81% [at 11.4 µM].
As for `O=C(O)/C(=C\c1ccccc1)c1ccccc1`, the activity, negative = inhibition was -20.6% [at 11.4 µM].
The same measure, in the same setting: to `CC(=O)NCCNc1nc(-c2ccccc2Cl)nc2ccccc12` belongs 15.4% [at 2.29 µM].
With `CCOC(=O)CCN1C(=O)[C@H]2[C@H]3[C@H](O)[C@H](O)C/C(=N/OC[C@@H](O)COCc4ccco4)[C@@H]3CC[C@@H]2C1=O`, the activity, negative = inhibition is -5.27% [at 11.4 µM].
With `C=C1CCO[C@@]2([C@H](O)[C@@](C)(O)CO)NC(=O)[C@]1(O)NC2=O`, the activity, negative = inhibition is 5.79% [at 11.4 µM].
As for `CN1CCN(CC(=O)N2c3ccccc3Sc3cc4ccccc4cc32)CC1`, the activity, negative = inhibition is 5.77% [at 11.4 µM].
With `O=C(COc1ccc(Cl)cc1Cl)N/N=C/CCc1ccccc1`, the AC50 entry is “inactive”.
Same read-out and setting: for `CCN(CCO)Cc1csc2cccc(Br)c12` the value was “inactive”.
Still for that read-out and setting: for `COc1ccc(S(=O)(=O)Nc2ccc(F)cc2)c(C)c1C` the value was 8.91 µM (active).
The same measure, in the same setting: to `CN1[C@@H]2CC[C@H]1CC(OC(c1ccccc1)c1ccccc1)C2` (stereo not given in full) belongs “inactive”.
In the case of `CCC(Sc1nc2cc3c(cc2c(=O)n1Cc1ccco1)OCO3)C(=O)Nc1ccccc1OC` (stereo not given), the AC50 was 0.631 µM (active).
On the same count and under the same terms, to `CCCCN(C(=S)Nc1ccccc1)C1CCS(=O)(=O)C1` (stereo not given) belongs “inactive”.
Same read-out and setting: for `O=C(O)/C=C\[C@H](O)c1ccc(Cl)cc1` the value was “inactive”; for `CCC/C=C(\CCC)C(NC(=O)OCC(C)C)c1ccc(C(=O)OC)cc1` (stereo not given), 3.98 µM (active); for `CN(C)S(=O)(=O)c1cccc(NC(=O)COC(=O)c2ccc(Br)o2)c1`, 6.31 µM (active).
In the case of `N=C(N)CCNC(=O)[C@@H]1CCC(N)=N1`, the activity, negative = inhibition is -0.797% [at 11.4 µM].
Same read-out and setting: for `CO[C@H]1COC(=O)[C@H](C)NC(=O)C/C=C\[C@@H](C)[C@H](OC)COC(=O)[C@@H](OCc2ccccc2)/C=C\[C@@H]1C` the value was -13.3% [at 11.4 µM].
As for `C[C@@H]1NC(=O)C/C=C\[C@@H](C)[C@@H]2C=C[C@H](O)[C@@H](COC(=O)[C@H](C)NC(=O)C/C=C\[C@@H](C)[C@@H]3C=C[C@H](O)[C@@H](COC1=O)O3)O2`, the activity, negative = inhibition was 5.32% [at 11.4 µM].
Turning to `COc1ccc(C2=NC(C(F)(F)F)(C(F)(F)F)c3c(n(C)c(=O)n(C)c3=O)N2)cc1`, the AC50 was 8.91 µM (active).
As to `CCCc1nnc(SCC(=O)N2CCCCC2)n1CCCOC`, the AC50 result is “inactive”.
For the compound `CCn1c(SCC(=O)Nc2ccc3c(c2)OCCO3)nc2c(c1=O)SC(C)C2` (stereo not given), the AC50 was 2 µM (active).
Still for that read-out and setting: to `C[C@@H](C(=O)O)[C@H]1C[C@]1(C)[C@H](NC(=O)OCc1ccccc1)c1ccccc1` belongs 15.8 µM (active); to `CCCOc1ccc(C(=O)OCCN(CC)CC)cc1N`, “inactive”; to `COc1ccc(S(=O)(=O)N2CCC(N3CCCCC3)CC2)cc1`, “inactive”.
On the same count and under the same terms, to `COc1ccc2nc(N)sc2c1` belongs “inactive”; to `O=S(=O)(c1ccccc1)N1CCC2(CC1)CN(c1ccccn1)C2`, “inactive”.
With `Nc1nc(C(=O)O)c(N=Nc2ccccc2)c(=O)[nH]1`, the activity, negative = inhibition is -0.919% [at 11.4 µM].
Take `O=C(NCc1n[nH]c(=S)n1-c1cccc(Cl)c1)c1ccc(S(=O)(=O)N2CCCC2)cc1`: the AC50 is 17.8 µM (active).
On to `CCOc1cc(NC(=O)c2ccccc2[N+](=O)[O-])c(OCC)cc1NC(=O)CC(C)C`, for which the AC50 result was “inactive”.
Still for that read-out and setting: for `CCCNC(=O)Cn1cnc2sc(C(=O)Nc3ccc4c(c3)OCO4)c(C)c2c1=O` the value was 1.12 µM (active); for `Oc1ccc(Cl)cc1Cc1cc(Cl)cc(Cc2cc(Cl)ccc2O)c1O`, 2.51 µM (active).
In the case of `Cc1cc(C)n(Cc2ccc(NC(=O)c3ccc(COc4ccccc4Br)cc3)cc2)n1`, the AC50 was 1.12 µM (active).
The same measure, in the same setting: to `CS(=O)(=O)c1cnc2c(-c3ccc(F)cc3)cnn2c1N` belongs “inactive”; to `COc1ccc(OC)c(C(=O)CSc2nnc(Cc3cccs3)n2CCc2ccccc2)c1`, 1.58 µM (active).
On the same count and under the same terms, to `COc1ccc(-c2cc(CNC(C)=O)on2)cc1` belongs “inactive”.
On the same count and under the same terms, for `CC(Oc1ccc(O)cc1)(P(=O)(O)O)P(=O)(O)O` the value was “inactive”; for `O=C(c1csnn1)N1CCC2(CC1)CN(c1ccccc1)C2`, “inactive”; for `CC1CCc2c(C(=O)Nc3nccs3)csc2C1` (stereo not given), 3.16 µM (active).
In the case of `CCCS(=O)(=O)N1CCCC(C(=O)N2CCN(C(=O)OCC)CC2)C1` (stereo not given), the AC50 result was “inactive”.
Same read-out and setting: to `CN(N=O)C(=O)N[C@H]1[C@@H](O)[C@H](O)[C@H](CO)O[C@@H]1O` belongs “inactive”; to `CCC(NC(=O)C1(C)CC1(Br)Br)c1ccc(C)cc1` (stereo not given), 5.01 µM (active).
As to `CCn1c(SCC(=O)N2CCN(S(=O)(=O)c3ccccc3)CC2)nnc1-c1cccs1`, the AC50 result was “inactive”.
On the same count and under the same terms, to `Cc1nc(-c2cccnc2)sc1C(N)=O` belongs “inactive”; to `Cn1c(C(=O)O)c(CC(=O)NCc2cccnc2)c2ccccc21`, 3.55 µM (active); to `CN(C)CCNC(=O)C1CCCNC1=O` (stereo not given), “inactive”.
Same read-out and setting: to `COc1ccc(CNc2nc(-c3cccc(NS(C)(=O)=O)c3)nc3ccccc23)c(OC)c1` belongs 0.158 µM (active).
The same measure, in the same setting: to `COc1ccc(-n2c(=O)c(-c3cccc(F)c3)nc3cncnc32)cc1` belongs “inactive”.
Take `NS(=O)(=O)c1ccc(NC(=O)Nc2cccc3ccccc23)cc1`: the activity, negative = inhibition was -9.47% [at 11.4 µM].
Regarding `N[C@@](CCc1ccccc1)(C(=O)O)c1ccccc1`, the activity, negative = inhibition was -3.36% [at 11.4 µM].
Consider `CNC(=O)C(=O)NCCc1ccc(Cl)cc1`, for which the AC50 entry was “inactive”.
As to `O=C(c1coc2ccccc2c1=O)N1CCN(c2cccc(C(F)(F)F)c2)CC1`, the AC50 is 12.6 µM (active).
For the compound `CCCCCC(=O)N1CCCC(c2nc(-c3ccc(OC)cc3)no2)C1` (stereo not given), the AC50 was 3.55 µM (active).
Take `Cc1ccc(S(=O)(=O)Nc2ccccc2C(=O)c2ccc(C)c(C)c2)cc1`: the activity, negative = inhibition is 5.56% [at 11.4 µM].
`COc1cc(C)cc2c(-c3c(O)cc(O)c4c3C[C@H](C)N[C@@H]4C)cc(-c3cc(-c4c(O)cc(O)c5c4C[C@H](C)N[C@@H]5C)c4cc(C)cc(OC)c4c3O)c(O)c12`: the activity, negative = inhibition was -22.5% [at 11.4 µM].
On to `O=C(CSc1ccccn1)Nc1nc2ccc(Br)cc2s1`, for which the AC50 is 7.08 µM (active).
The same measure, in the same setting: for `CC1(C)CC2(CCO1)OC(=O)CC2C(=O)NCCc1ccccc1` (stereo not given) the value was “inactive”.
Same read-out and setting: for `CC(C)(C)C1CCC(OCC(O)CN2CCN(c3ccccc3)CC2)CC1` (stereo not given) the value was “inactive”; for `O=c1cnc2cnc(OCc3ccccc3)nc2n1Cc1ccc(F)cc1`, “inactive”; for `C[N+](C)(CCCCCC[N+](C)(C)CCCN1C(=O)c2cccc3cccc(c23)C1=O)CCCN1C(=O)c2cccc3cccc(c23)C1=O`, “inactive”.
Still for that read-out and setting: for `CCCc1c(-c2ccc(O)cc2)nn(-c2ccc(O)cc2)c1-c1ccc(O)cc1` the value was “inactive”.
Take `COC(=O)c1cc(OC)c(OC)cc1NC(=S)N1CCN(C)CC1`: the AC50 entry was “inactive”.
Still for that read-out and setting: for `Cc1ccccc1Oc1ccc(-c2nc(N)nc(N)n2)cc1` the value was 8.91 µM (active).
On to `CNc1cc(-c2ccccc2C)ncn1`, for which the activity, negative = inhibition is 21.7% [at 2.29 µM].
In the case of `CC(=O)SCC[N+](C)(C)C`, the AC50 result was “inactive”.
Turning to `Cc1cc(C)c2c(N)c3ccccc3nc2n1`, the AC50 entry was “inactive”.
Regarding `CC[C@H](NC(=O)c1c(C)c(-c2ccccc2)nc2ccccc12)c1ccccc1`, the AC50 entry was “inactive”.
On the same count and under the same terms, for `Cc1ccc(N(CCC#N)C(=O)CSc2ccc3c(c2)OCCO3)cc1` the value was 5.01 µM (active).
